Among the data in PubChem BioAssay AID977606 (Broad Institute, 2014) are outcome values, retold here.

The campaign covered roughly 1,500 compounds. About 430 (29%) were called active. The rule behind the calls is not given here. Not all results are given here. Measured potencies and affinities stand elsewhere.

The assay can be described thus: insulin secretion activators without glucose, dose response, counter-screen for glucose-dependent insulin secretion activators, cell-based, INS-1E, Gaussia luciferase, luminescence, cherry-pick (AID 977606). The note with it: INS-1E Gaussia luciferase insulin secretion, no glucose, 100% = twice neutral-control luminescence; series mostly up to 35 µM. (In general: The purpose of a counterscreen is to sort out artefacts and off-target activity.)
Regarding `Cc1cccc(C)c1-n1nnnc1C1(C)CCC(=O)N1Cc1cccs1` (centres undefined), the molecule was called inactive.
For `Cc1ccc(-n2ncc3c2CC(C)(C)CC3NC(=O)CCCN2CCCC2=O)cc1` (centres undefined) the value was “inactive”.
The same measure for `CCN(CC)CCn1c(=N)n(CC(O)COc2ccccc2)c2ccccc21` (centres undefined): “inactive”; for `COCCNc1nc(Oc2cncc(Cl)c2)c2sccc2n1`: “inactive”.
Take `Cc1ccc(C)c(S(=O)(=O)Nc2ccc(C(=O)N3CCC3)cc2)c1`: the molecule was classed as inactive.
With `N#Cc1cccnc1Nc1cccc(Cl)c1`, the molecule was classed as inactive.
The same measure for `Cc1nc2ccccc2c(=O)n1/N=C/c1ccc(N(C)C)cc1`: “inactive”; for `Cc1noc(C)c1NC(=O)N(C)C[C@H]1Oc2c(NC(=O)C3CCCCC3)cccc2C(=O)N([C@H](C)CO)C[C@@H]1C`: “inactive”; for `C[C@@H]1CN([C@H](C)CO)C(=O)c2cc(C#CCc3ccccc3)cnc2O[C@H]1CN(C)C(=O)C1CCC1`: “inactive”.
For `CN(C(=O)COC(=O)c1cccs1)c1ccccc1` the value was “inactive”; for `CCOC(=O)c1sc(NC(C)=O)nc1-c1ccccc1`, “inactive”; for `O=C(O)C(Cc1ccc(O)cc1)N1C(=O)c2ccccc2C1=O` (centres undefined), “inactive”.
For `CCOc1ccccc1Nc1cc2n(c(=O)n1)CCc1cc(OC)c(OC)cc1-2` the value was “inactive”; for `COC(=O)c1cccc(-n2c(=O)n(Cc3ccccc3)c(=O)c3[nH]cnc32)c1C`, “inactive”; for `O=C(O)c1ccc(S(=O)(=O)N2CCC3(CC2)CC(=O)c2ccccc2O3)cc1`, “inactive”.
Take `CCOC(=O)c1c(C)[nH]c(C(=O)COC(=O)c2cnccn2)c1C`: the molecule was classed as inactive.
Regarding `COc1ccc(N/C=C/C(=O)c2ccc(Cl)cc2)cc1`, the molecule was classed as inactive.
As to `CCOc1ncccc1C(=O)Nc1ccc(S(=O)(=O)Nc2nc(C)cc(C)n2)cc1`, the outcome was inactive.
The same measure for `COc1cc2ccc(CC(=O)O)cc2cc1OC`: “inactive”; for `C[C@H](O)[C@@H]1CN2CCc3ccc(-c4ccc5c(c4)OCO5)cc3[C@@H]2C[C@@H]1N(C)C(=O)c1cccc(Cl)c1`: “inactive”; for `CC(O)c1nc2ccc(Cc3ccc4nc(C(C)O)[nH]c4c3)cc2[nH]1` (centres undefined): “inactive”.
For `O=C(Cc1csc(NC(=O)c2ccccc2)n1)NO` the value was “inactive”; for `Cc1ccc(-c2csc(NC(=O)CCCc3cccs3)n2)cc1`, “inactive”.
For `CCc1c(C(=O)Nc2ccc(C)c(C)c2)[nH]c(C)c1C(C)=O` the value was “inactive”; for `CC(=O)Nc1ccc(-c2ccnc3c2CC(C)(C(=O)Nc2cccc(OC(F)(F)F)c2)O3)cc1` (centres undefined), “inactive”; for `CCSc1ncnc2c(C#N)c3n(c12)CCCCC3`, “inactive”.
`CN1CCCC1CCNC1C2CC3CC(C2)CC1C3` (centres undefined): the outcome was inactive.
For `Cc1c(C(=O)N(C)CCc2cnn(C)c2)oc2c(F)cccc12` the value was “inactive”.
The same measure for `COC(=O)C[C@@H]1OC[C@H](C(C)C)N1S(=O)(=O)c1ccc(C)cc1`: “inactive”.
On to `Cc1ccc(-n2nc3c(c2NC(=O)C2CC2)CS(=O)(=O)C3)cc1`, for which the molecule was classed as inactive.
For `CCc1cc(=O)oc2c(CNCc3ccc(OC)cc3OC)c(O)c(Cl)cc12` the value was “inactive”.
The same measure for `COc1ccc(S(=O)(=O)N2CCCCC2)cc1NC(=O)C1CCCC1`: “inactive”.
For `CN1CCN(c2ccc(NC(=O)c3ccc(Oc4ccccc4)cc3)cc2)CC1` the value was “inactive”; for `N#Cc1cnn2c(C(F)(F)F)cc(-c3ccccc3)nc12`, “inactive”; for `CCCCc1nnc2c(N(C)S(=O)(=O)c3ccccc3)nc3ccccc3n12`, “inactive”.
For `O=C(CCn1nc(-c2ccc(Cl)cc2)ccc1=O)NCCCN1CCCCCC1`, the outcome was inactive.
For `COc1ccc(-n2c3c(c(=O)[nH]c2=O)C(NS(=O)(=O)c2ccc(Cl)cc2)(C(F)(F)F)C(=O)N3)cc1` (centres undefined) the value was “inactive”; for `Cc1cc(-c2ccc(Cl)cc2)n2nc(C)cc2n1`, “inactive”.
Take `CC(=O)Cc1nsc(NC(=O)c2ccc(-c3cccc(Cl)c3)o2)n1`: the call was inactive.
With `CCOc1cccc2cc(C(=O)Nc3cc(C)on3)c(=O)oc12`, the molecule was called inactive.
Consider `CCOc1ccc(CCNC(=O)c2cc(C)on2)cc1OCC`, for which the result was inactive.
The same measure for `O=C(NCCc1ccccc1)c1cc(-c2ccc3c(c2)OCO3)on1`: “inactive”.
`CC(=O)c1cccc(NC2c3ncccc3C(=O)N2Cc2ccco2)c1` (centres undefined): the result was inactive.
Take `COC(C)(C)c1cc(C(C)(C)C)nc(N)n1`: the molecule was called inactive.
The same measure for `O=C(O)CCN1c2ccccc2Sc2ccccc21`: “inactive”.
For the molecule `CC1=NN(C(N)=S)C(=O)C1N=Nc1ccccc1C` (centres undefined), the molecule was called inactive.
For `O=c1cc(-c2cccc(Br)c2)nc(-c2ccccc2F)o1` the value was “inactive”; for `COc1cccc(-c2nnn(CC(=O)O)n2)c1`, “inactive”; for `C1CCN(CCCNC2C3CC4CC(C3)CC2C4)C1` (centres undefined), “inactive”.
With `CC(=O)Nc1nc(CC(C)C)cc(-c2ccco2)c1C#N`, the result was inactive.
As for `CC(C(=O)N1CCC(C(N)=O)CC1)N(c1ccc(Oc2ccccc2)cc1)S(C)(=O)=O` (centres undefined), the outcome was inactive.
For `COc1ccc(C(=O)NCC(=O)OCC(=O)Nc2ccc(C)c(S(=O)(=O)N(C)C)c2)cc1OC` the value was “inactive”; for `c1nc(N2CCOCC2)c2c3c(sc2n1)CCCC3`, “inactive”; for `N#CC1=C(N)Oc2nc(-c3ccccc3)[nH]c2C1c1cccnc1` (centres undefined), “inactive”.
For `CCC(=O)Nc1ccc(C(=O)N/N=C/c2cccnc2)cc1` the value was “inactive”; for `COc1cc(/C=N/NC(=O)C(C)n2nnc3ccccc32)ccc1O` (centres undefined), “inactive”; for `COc1ccc(N2CCN(S(=O)(=O)c3ccc(-c4cc(C)no4)s3)CC2)cc1`, “inactive”.
For `Cc1ccc(S(=O)(=O)N2CCN(C(=O)COC(=O)c3ccc(O)cc3)CC2)c(C)c1` the value was “inactive”; for `Cc1ccc(C(C)C)c(OCCNCCc2ccccc2)c1`, “inactive”; for `Cc1nn(-c2ccccc2)c2c1C(O)CC(C)(C)C2` (centres undefined), “inactive”.
Turning to `CC/C(O)=C1\C(=O)CC(c2ccccc2)CC1=NC(C)C` (centres undefined), the outcome was inactive.
The same measure for `COc1ccc(CCNC(=O)COC(=O)c2cncc(Br)c2)cc1OC`: “inactive”; for `CCc1ccc(OCC(=O)NC(=S)Nc2ccc(C)cc2C)c(Br)c1`: “inactive”.
For `CCOC(=O)C1=NN(C(=O)Nc2cccc(C(F)(F)F)c2)C2C(=O)N(c3cccc(C(F)(F)F)c3)C(=O)C12` (centres undefined) the value was “inactive”; for `C[C@@H]1CC2=C(C(=O)OC(C)(C)O2)[C@H](c2ccc(Cl)cc2)O1`, “inactive”.
For `Cn1c(=O)c(=O)n(C)c2cc(S(=O)(=O)N3CCN(c4ccc(F)cc4)CC3)ccc21` the value was “inactive”; for `COc1ccc(C2=NOC(C(=O)NCc3ccccn3)C2)cc1OC` (centres undefined), “inactive”; for `COc1ccc(-c2cnc(N)nc2-c2ccc(OC)cc2)cc1`, “inactive”.
With `CCOc1ccc(CCNC(=O)COC(=O)c2cccnc2SC)cc1OCC`, the outcome was inactive.
For `CC(C)c1ccc2oc(=O)cc(CN3CCCCC3)c2c1`, the outcome was inactive.
For `CC1=C(C(=O)N2CCOCC2)CC(CC(=O)NCCCN(C)C)C(=O)N1CCCN1CCCC1=O` (centres undefined), the call was inactive.
Consider `COc1ccc(CCN=C(N)NS(=O)(=O)c2ccc(C)c(C)c2)cc1OC`, for which the result was inactive.
Turning to `O=C(N1CCOCC1)N1CCN(c2ccccn2)CC1`, the molecule was classed as inactive.
Turning to `CC1CC(C)CN(CC(O)COCc2ccccc2F)C1` (centres undefined), the outcome was inactive.
For the molecule `CCN(Cc1ccncc1)C(=O)c1cccc(S(=O)(=O)N2CCCCC2)c1`, the result was inactive.
The same measure for `COc1ccc(N2CCN(C(c3cccs3)C(C)NC(=O)C(=O)N3CCOCC3)CC2)cc1` (centres undefined): “inactive”; for `CN(Cc1ccc(OCC(O)CN(C)Cc2ccccc2)cc1)Cc1nccn1C` (centres undefined): “inactive”.
Turning to `CC(NC1CCN(Cc2ccccc2)CC1)c1ccc(F)cc1` (centres undefined), the call was inactive.
The same measure for `O=C(NNC1CCN(Cc2ccccc2)CC1)c1ccccc1`: “inactive”.
Turning to `CC(Oc1ccccc1Cl)C(=O)Nc1ccc(S(=O)(=O)Nc2nccs2)cc1` (centres undefined), the call was inactive.
On to `CCNc1nc(NC(C)CC)nc(ON=C(C)C)n1` (centres undefined), for which the call was inactive.
On to `Cc1cc(=O)oc2c3c(cc(OCC(=O)NC(C)C)c12)OC(C)(C)CC3`, for which the call was inactive.
Take `O=C(O)COc1ccc2c3c(c(=O)oc2c1)CCC3`: the molecule was called inactive.
The same measure for `O=c1[nH]c2ccccc2nc1-c1nnnn1C1CCCC1`: “inactive”; for `CCOc1ccc(OCCC(=O)N(CC)CC(=O)NCc2cccs2)cc1`: “inactive”; for `CC(O)c1nc2ccccc2n1C1CCCCC1` (centres undefined): “inactive”.
The same measure for `COc1ccc(N2C(=O)CC(Sc3nc(C)cc(C)c3C#N)C2=O)cc1` (centres undefined): “inactive”; for `O=C(Nc1ccccc1Oc1ccsc1C(=O)O)c1ccccc1F`: “inactive”; for `COc1cc(C(=O)Nc2cc(C(F)(F)F)ccc2N2CCOCC2)ccc1OCC(=O)N1CCOCC1`: “inactive”.
The same measure for `Cc1cc(C)nc(NC(N)=NCCc2c[nH]c3ccccc23)n1`: “inactive”; for `CCOC(=O)c1[nH]cnc1C(=O)NC(C)C`: “inactive”.
For `O=C1c2[nH]nc(-c3ccccc3)c2C(c2ccccc2)N1c1ccccc1` (centres undefined), the outcome was inactive.
For `NS(=O)(=O)c1ccc(CNC(=O)c2cc(S(=O)(=O)N3CCOCC3)ccc2N2CCCC2)cc1` the value was “inactive”; for `CCOc1ccc2oc(=O)cc(CN3CCOCC3)c2c1`, “inactive”.
In the case of `Cc1cccc(NC(=O)c2ccc(OCc3c(C)noc3C)cc2)c1C`, the molecule was called inactive.
Consider `CCCNC(=O)c1ccccc1NC(=O)COc1ccc(OC)cc1`, for which the outcome was inactive.
On to `COc1ccc(Nc2nc(NCc3cccs3)nc3ccsc23)cc1OC`, for which the outcome was inactive.
The same measure for `COc1ccc(C(=O)/C=C2\NCCc3cc(OC)c(OC)cc32)cc1OC`: “inactive”; for `COC(=O)c1ccc(OC)c(OC2CCCC2)c1`: “inactive”.
For `Cc1cccc2nc(-c3ccco3)c(Nc3ccccc3)n12`, the molecule was classed as inactive.
For `Cc1ccc(C(=O)c2sc(Nc3ccccc3)c(C#N)c2N)cc1` the value was “inactive”.
For the molecule `CNc1ccc2ncc(-c3ccc(OC)c(OC)c3)n2n1`, the result was inactive.
For `CN(Cc1ccccc1)c1nc2c(c(=O)[nH]c(=O)n2C)n1Cc1ccccc1` the value was “inactive”.
For `CCCCCCn1c(SCC(C)C)nc2c1c(=O)[nH]c(=O)n2C` the value was “inactive”; for `Cn1c(=O)[nH]c(=O)c2c1nc(NC1CCCC1)n2Cc1ccccc1`, “inactive”; for `C/C=C/Cn1c(N2CCCCCC2)nc2c1c(=O)[nH]c(=O)n2C`, “inactive”.
The same measure for `CC(C)CCn1c(N2CCCC2)nc2c1c(=O)[nH]c(=O)n2C`: “inactive”; for `C/C(Cl)=C/CSc1nc2c(c(=O)[nH]c(=O)n2C)n1C(C)C`: “inactive”; for `CCCN1C[C@@H](C)[C@@H](OC)CN(C)C(=O)c2ccc(NC(=O)c3cccc(F)c3)cc2OC[C@H]1C`: “inactive”.
